# Measured values as given in PubChem BioAssay (EPA / NIEHS).
# Active and inactive are the calls of the source. Rule for the calls: active = hit-call score of the fitted dose curve at least 0.9, where 1 is the maximum; inactive = score below 0.9.
# Assay: BSK_SAg_Proliferation: Cell Proliferation Assessment in the BioMAP Diversity Plus: SAg Assay (AID 2283095)
# Details: primary human HUVEC with PBMC
# Description: BSK_SAg is a cell-based, multiplexed-readout assay that uses umbilical vein endothelium and peripheral blood mononuclear cells, a human vascular primary cell co-culture, with measurements taken at 24 hours after chemical dosing in a 96-well plate.BSK_SAg_Proliferation is an assay component in the BSK_SAg assay. It measures protein content, a form of viability reporter, as detected with absorbance signals by Sulforhodamine staining technology. Data from the assay component BSK_SAg_Proliferation was analyzed into 1 assay endpoint. This assay endpoint, BSK_SAg_Proliferation, was analyzed with bidirectional fitting relative to DMSO as the negative control and baseline of activity. Using a type of viability reporter, measures of total protein for gain or loss-of-signal activity can be used to understand the viability at the cellular-level. Furthermore, this assay endpoint can be referred to as a secondary readout, because this assay has produced multiple assay endpoints where this one serves a viability function. To generalize the intended target to other relatable targets, this assay endpoint is annotated to the cell cycle intended target family, where the subfamily is proliferation.
# The levels of cell surface (or secreted, indicated by the prefix "s") biomarker endpoints were measured by ELISA. Overt cytotoxicity to cells in confluent adherent cultures (all systems other than the BT system) was assessed by measuring total protein levels using sulforhodamine B (SRB) staining in parallel cultures at the time of biomarker measurements, indicated as SRB endpoints. For proliferation assays for adherent cell types, individual cell types are cultured at sub-confluence and relative cell numbers quantified by SRB staining at time points optimized for each system (48 h: 3C and CASM3C systems; 72 h: BT and HDF3CGF systems; 96 h: SAg system). SRB was performed by staining cells with 0.1% SRB after fixation with 10% TCA and reading wells at 560 nm.Viability and proliferation of PBMC (T cells) was quantified by Alamar Blue reduction for the SAg and BT systems. For PBMC viability (referred to as PBMC Cytotoxicity within the assay endpoint names), cells were plated (75,000/well in a 96-well plate) and then chemical samples added for 1 h before addition of activators, SEB and TSST-1 (20 ng/mL final concentration each). Cells were incubated for 90 h. Then, Alamar Blue (20 uL/well) (Invitrogen, Cat DAL1100) was added for 6 h, and the plates were read with a fluorescence microplate reader at 546/580 nm (excitation/emission). For PBMC proliferation, cells were plated and activated as above but incubated for only 16 h prior to addition of Alamar Blue. Plates were read after 6 h.
SMILES,outcome,AC50
COc1cc(C=O)ccc1O,inactive,–
CCCCCCC(=O)OCC,inactive,–
NCCO,inactive,–
COCCOC[C@H](CC1(C(=O)NC2CCC(C(=O)O)CC2)CCCC1)C(=O)Oc1ccc2c(c1)CCC2 (stereo not given in full),inactive,–
CCOC(=O)C(C)(C)Oc1ccc(Cl)cc1,inactive,–
CC1(C)NC(=O)NC1=O,inactive,–
C1CCC(SSC2CCCCC2)CC1,–,15 µM (active)
Nc1ccc2c(c1)C(=O)c1ccccc1C2=O,inactive,–
CC(=O)OCCOCCOCCOC(C)=O,inactive,–
Cc1cccc([N+](=O)[O-])c1C,inactive,–
CCNc1cccc(C)c1,inactive,–
NC(=O)Cn1c(=O)cc(CCN2CCN(c3nccc4sccc34)CC2)c2ccc(F)cc21,inactive,–
Oc1ccc2c(c1)OC[C@@H](N1CCC(O)(c3ccc(F)cc3)CC1)[C@H]2O,inactive,–
O=[N+]([O-])C(CO)(CO)CO,–,17.8 µM (active)
Cc1cccc(C)c1O,inactive,–
COc1cc(-c2nc(NC(=O)c3cc4cc(C)cc(C)c4n3CC(=O)O)sc2CCC2CCCCC2)c(OC)cc1Cl,–,3.49 µM (active)
CCCCC(CC)COC(=O)CC(C(=O)OCC(CC)CCCC)S(=O)(=O)O (stereo not given),–,32.5 µM (active)
CNC(=O)[C@H]1O[C@@H](n2cnc3c(NCc4cc(Cl)ccc4OCc4cc(C)no4)ncnc32)[C@H](O)[C@@H]1N,inactive,–
COCCOCCOC,inactive,–
NS(=O)(=O)c1cc2c(cc1Cl)NCNS2(=O)=O,inactive,–

SMILES,outcome,AC50
COc1ccc2c(c1)c(CC(=O)O)c(C)n2C(=O)c1ccc(Cl)cc1,inactive,–
FC(F)(F)C(F)(F)C(F)(F)C(F)(F)C(F)(F)C(F)(F)CCI,inactive,–
O=c1c(O)c(-c2ccc(O)c(O)c2)oc2cc(O)cc(O)c12,–,28.6 µM (active)
Cc1nc(C)nc(N2C[C@@H](C)N(c3ccnc([C@@H](C)O)n3)[C@@H](C)C2)n1,inactive,–
CCCCN(CCCC)CCCC,inactive,–
CCCCCC(=O)O,inactive,–
C[C@]12C=CC(=O)C=C1CC[C@@H]1[C@@H]2C(=O)C[C@@]2(C)[C@H]1CC[C@]2(O)C(=O)CO,inactive,–
Cc1ccc2ncccc2c1,inactive,–
CNCc1cc(F)ccc1Oc1ccc(Cl)c(Cl)c1,–,26.1 µM (active)
CCCCCCCCCCC,inactive,–
O=C(OCCCCCOC(=O)c1ccccc1)c1ccccc1,inactive,–
CC(CO)OC(C)CO (stereo not given) (tested in a mixture with another compound),inactive,–
CC1=C(/C=C/C(C)=C/C=C/C(C)=C/CO)C(C)(C)CCC1,–,26.1 µM (active)
COc1ccc(S(=O)(=O)N2C(=O)[C@@](c3ccccc3OC)(N3C[C@H](O)C[C@H]3C(=O)N(C)C)c3cc(Cl)ccc32)c(OC)c1,–,29.4 µM (active)
CCCCc1ccc2c(n1)[C@@H](c1ccc(OC)cc1C[C@H](C)C(=O)O)[C@H](C(=O)O)[C@H]2c1ccc2c(c1)OCO2,inactive,–
Cc1ccc(C)c(C)c1,inactive,–
OC[C@@H](O)[C@@H](O)[C@H](O)[C@H](O)CO,inactive,–
Cc1ccccc1Cl,inactive,–
CCCCCCCC=O,inactive,–
Cc1ccc(C(C)C)c(O)c1,inactive,–
